Data: PubChem BioAssay (NCI)
The panel holds about 83,000 compounds, 20% with a hit somewhere; the sample as a whole holds those more often.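 96-well plates, one dose, 48 hours. Percent growth reported; active if below 10.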 Activity calls are given as the source filed them.

tested on: HL-60(TB) leukemia; assay: NCI-60 one-dose screen, 48 h (100 = growth as untreated, 0 = no growth, -100 = all killed); settings: 10 µM unless noted

**Q.** Which growth does the source give for `O=C1c2nsnc2C(=O)c2c(F)c(F)c(F)c(F)c21` here?
**A.** -41.9% (active)

**Q.** With `O=C(c1ccc(C(F)(F)F)c(Cl)c1)N(Cc1ccc(Cl)cc1)c1ccc(-c2cc(C(F)(F)F)[nH]n2)c(O)c1` as the molecule, how does the growth read?
**A.** -14.9% (active)

**Q.** With `O=C(/C=C/c1ccccc1Cl)c1cccc(OCCCCOc2cccc(C(=O)/C=C/c3ccccc3Cl)c2)c1` as the molecule, how does the growth read?
**A.** 105% (inactive)

**Q.** With `COc1ccc(/C(=C/c2ccc3ccccc3c2)c2nn[nH]n2)cc1OC` as the molecule, how does the growth read?
**A.** -1.21% (active)

**Q.** With `[2H]c1nc(Nc2ncc(F)c(-c3cc(F)c4nc(C)n(C(C)C)c4c3)n2)c([2H])c([2H])c1CN1CCN(CC)CC1` as the molecule, how does the growth read?
**A.** 24.6% (inactive)

**Q.** `COc1cc(-c2cc(C(=O)Nc3nc4ccccc4s3)nc3cc(-c4ccccc4)nn23)cc(OC)c1OC` was tested. Which growth did it give?
**A.** 48.3% (inactive)

**Q.** Which growth does the source give for `CCOC(=O)NN1CC(O)=C(c2nc(-c3ccc(Br)cc3)cs2)C1=N` here?
**A.** 98.8% (inactive)

**Q.** `CCOC(=O)OCC(=O)[C@@]1(O)CC[C@H]2[C@@H]3CCC4=CC(=O)CC[C@]4(C)[C@H]3[C@@H](O)C[C@@]21C` was tested. Which growth did it give?
**A.** 108% (inactive)

**Q.** For `C=CCSc1nnc(COc2ccc3c(C)c(Cc4ccccc4)c(=O)oc3c2C)o1`, which growth is on record?
**A.** 96.1% (inactive)

**Q.** For `O=c1cc(-c2ccc(Cl)cc2)[nH]c2ccccc12`, which growth is on record?
**A.** 44.3% (inactive)

**Q.** How did the growth turn out when `CC(=O)Nc1nc2c(s1)CCc1c-2cn(S(=O)(=O)c2ccccc2)c1-c1ccccc1` was run?
**A.** 71% (inactive)

**Q.** `C=C[C@]1(C)C=C2CC[C@@H]3C(C)(C)C(=O)CC[C@@]3(C)[C@@H]2CC1` was tested. Which growth did it give?
**A.** 101% (inactive)

**Q.** Which growth does the source give for `CC[C@H]1OC(=O)[C@H](C)[C@@H](O[C@H]2C[C@@](C)(OC)[C@@H](O)[C@H](C)O2)[C@H](C)[C@@H](O[C@@H]2O[C@H](C)C[C@H](N(C)C)[C@H]2O)[C@](C)(O)C[C@H](C)CN(C)[C@H](C)[C@@H](O)[C@]1(C)O` here?
**A.** 89.9% (inactive)

**Q.** Which growth does the source give for `C=C1C(=O)O[C@H]2[C@H]1CC/C(COC(=O)C(C)c1ccc(CC(C)C)cc1)=C\CC[C@@]1(C)O[C@@H]21` (some centres not stated) here?
**A.** -9.46% (active)

**Q.** With `O=C1CC(c2ccsc2)c2snc(-c3ccc(Cl)cc3)c2N1` (configuration not stated) as the molecule, how does the growth read?
**A.** 12.9% (inactive)

**Q.** Which growth does the source give for `C[n+]1c(-c2ccccc2)c2cc(N)ccc2c2ccccc21` here?
**A.** 59.4% (inactive)

**Q.** With `Cc1cc(CSc2ccc(Cl)cc2)ccc1N` as the molecule, how does the growth read?
**A.** 3.9% (active)

**Q.** With `O=C(CSc1nc2ccccc2[nH]1)c1ccc(N2CCOCC2)cc1` as the molecule, how does the growth read?
**A.** 113% (inactive)

**Q.** `Fc1ccc2c(CN3CCO[C@H](COc4cccc(Cl)c4)C3)c[nH]c2c1` was tested. Which growth did it give?
**A.** 27.1% (inactive)

**Q.** How did the growth turn out when `CC(=O)n1nc(C(=O)OC(C)(C)c2ccccc2)c2ccccc21` was run?
**A.** 97.5% (inactive)

**Q.** With `COc1cc2cc(Oc3ccc(NC(=O)c4cc(C(F)(F)F)cc(C(F)(F)F)c4)cc3)c(C)nc2cc1OC` as the molecule, how does the growth read?
**A.** 50.4% (inactive)

**Q.** Which growth does the source give for `O=C(CSc1nc(-c2ccccc2)cn1-c1ccc(Cl)cc1)c1ccc([N+](=O)[O-])cc1` here?
**A.** 95.8% (inactive)

**Q.** `COc1cc(-c2nccc3[nH]c(-c4cccc5[nH]ccc45)nc23)cc(OC)c1OC` was tested. Which growth did it give?
**A.** -41.1% (active)

**Q.** For `CCCN(CCC)CCC(O)c1cc2c(c3ccccc13)CCCC2` (configuration not stated), which growth is on record?
**A.** 113% (inactive)

**Q.** How did the growth turn out when `CCO/C=N/C1=C(C#N)C(c2ccc(Cl)cc2)c2c(c3ccc(C)cc3[nH]c2=O)O1` (configuration not stated) was run?
**A.** 88.6% (inactive)

**Q.** For `CN(C)c1ccc(C(=NO)c2ccc(N(C)C)cc2)cc1`, which growth is on record?
**A.** 25% (inactive)

**Q.** Which growth does the source give for `CCCCCCOc1ccc(/C=N/Nc2cc(C)nc3ccc(Cl)cc23)cc1` here?
**A.** 8.19% (active)
